Rows were chosen to be rich in hits. Some 2.4% of all compounds tested hit in one or more screens of this group.
D2 PAM-1 = potentiates the human D2 dopamine receptor allosterically; P14416; DiscoveRx D2 beta-arrestin cells, luminescence, 90 min; 100% = 57 uM dopamine signal; potentiation, % (test concentration not listed); 360,000 tested, 0.23% active; AID 624464; in the data active means potentiation above about 50%; inconclusive means mostly about 30% to 49%
Target sequence (P14416 whole entry, looked up): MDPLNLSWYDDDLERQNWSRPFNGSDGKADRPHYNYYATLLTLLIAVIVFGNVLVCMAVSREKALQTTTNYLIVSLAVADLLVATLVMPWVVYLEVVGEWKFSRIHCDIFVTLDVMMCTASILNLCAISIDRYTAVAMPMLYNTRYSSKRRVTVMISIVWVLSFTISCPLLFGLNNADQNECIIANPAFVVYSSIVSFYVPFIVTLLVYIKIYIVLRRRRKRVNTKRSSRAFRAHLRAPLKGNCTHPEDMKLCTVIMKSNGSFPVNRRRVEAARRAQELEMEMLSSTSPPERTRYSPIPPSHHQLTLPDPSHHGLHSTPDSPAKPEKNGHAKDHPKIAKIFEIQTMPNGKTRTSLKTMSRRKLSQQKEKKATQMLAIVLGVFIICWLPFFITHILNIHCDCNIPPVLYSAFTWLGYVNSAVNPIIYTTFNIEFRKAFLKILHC
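PathHunter D2 cells, attached overnight at 37 deg C, received compound in DMSO plus dopamine at EC20 (50 nM final) for 90 min at 37 deg C. Beta-arrestin recruitment was read as luminescence after 1 h with detection reagent at ambient temperature.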
D2 antag = antagonizes the human D2 dopamine receptor | HEK293 TREx D2 cells, calcium flux, dopamine EC80 | inhibition, % at 10 µM | P14416 | AID 485344 | 340,000 tested, 2% active; in the data active means inhibition above about 30%; inactive means below that, where a call was filed; further: 0% is about no effect
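Cells plated overnight at 30 C with tetracycline; no-wash calcium dye, 30–90 min RT; 10 s baseline; compound pinned; 180 s read; EC80 dopamine added; another 180 s read.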
D2 ag-1 = activates the human D2 dopamine receptor; activation, % (no concentration beside the values); AID 624465; 360,000 tested, 0.084% active; DiscoveRx PathHunter D2 beta-arrestin, luminescence, 90 min; 100% = 57 uM dopamine signal; in the data active means activation above about 40%; inconclusive means between about 15% and that limit
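DiscoveRx PathHunter D2 beta-arrestin cells (2,100/well) attached overnight, then compound-stimulated 90 min at 37 C in HBSS/10 mM HEPES/0.1% Tween-20 buffer; beta-galactosidase complementation read by luminescence after 1 h at ambient temperature. Dopamine 57 uM final (EC100) as control.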
D2 ag-2 = D2 dopamine receptor (human) agonism | P14416 | HEK293 T-REx D2 cells, calcium flux agonist mode | activation, % at 2 µM | 340,000 tested, 0.53% active | AID 485358;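 active means activation over 3 SD above normal in the single-dose calcium agonist read, cut at about 30% in these data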; further: 0% is about no effect
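Tetracycline-induced HEK293 Trex cells with D2 receptor force-coupled to calcium signaling, plated overnight at 30 C and loaded with no-wash calcium dye. Calcium flux read kinetically for 180 s after compound addition; responses flag agonists.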
D2 PAM-2 = positive allosteric modulators of human D2 dopamine receptor. HEK293 T-REx D2, calcium flux, EC20 dopamine potentiation. potentiation, % at 10 µM. AID 485347. P14416. 340,000 tested, 0.34% active;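 active means potentiation over 3 SD above the plate norm, cut at about 30% in these data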; further: 0% is about no effect
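Tetracycline-induced Hek293 Trex D2 cells, force-coupled to calcium, loaded with no-wash calcium dye. Compound added with 180 s kinetic read for agonism, then EC20 dopamine and a further 180 s read for potentiation.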
The depositor's hits bear a star; ? = inconclusive; / = not tested or not shown.

SMILES	D2 PAM-1	D2 antag	D2 ag-1	D2 ag-2	D2 PAM-2
Cc1ccc(/C=N/NC(=O)CSc2nnc(-c3ccc(Cl)cc3)n2-c2ccccc2)o1	88*	-19	?	-1	-1
CCC(=O)N1c2ccccc2CC1C(=O)NCc1ccc(CC)cc1 (centres undefined)	/	/	/	13	-1
CC(C)N(C(=O)CN1C(=O)C(=O)c2ccccc21)c1ccccc1	-2	36*	-3	2	0
CC(C)CN(CCNC(=O)c1cc(-c2ccc(Cl)s2)nc2ccccc12)CC(C)C	/	/	/	0	/
Cc1cc(=O)oc2cc(OC(C)C(=O)NC3CCCC3)ccc12 (centres undefined)	-5	2	5	1	-16
COCC(C)n1c(COc2ccccc2F)nnc1SCC(=O)c1c(N)n(C)c(=O)n(C)c1=O (centres undefined)	-7	-7	-4	1	15
NC(=O)c1cc([N+](=O)[O-])ccc1NCc1ccc(N)cc1	-1	-3	-1	1	3
CC(C)Sc1ncc(Cl)c(C(=O)N(Cc2ccc(N(C)C)cc2)C2CCS(=O)(=O)C2)n1 (centres undefined)	/	/	/	0	13
Cc1cccc(C(=O)O/N=C(\N)c2ccc(Cl)cc2)c1	-6	14	46*	0	-9
O=c1cc(CSc2ccc(S(=O)(=O)N3CCCCC3)cn2)nc2sccn12	0	3	-2	-1	33*
Cc1cccc(CNC(=O)C2CCN(S(=O)(=O)c3cccc4nonc34)CC2)c1	/	/	/	/	11
O=C(Nc1ccc(F)c(F)c1)C1CCN(S(=O)(=O)c2cccc3nonc23)CC1	1	0	-16	-2	30*
O=C1C(Cl)=C(N2CCN(Cc3ccccc3)CC2)C(=O)N1c1ccccc1	-15	37*	-3	-1	-11
O=C(CC1SCCNC1=O)Nc1cc(Cl)cc(Cl)c1 (centres undefined)	-6	/	-1	/	/
Cc1ccc(SCC(=O)Nc2ccc(N3CCN(C)CC3)c(F)c2)c(C)c1	57*	3	0	5	-17
O=C(Nc1cc(S(=O)(=O)N2CCCC2)ccc1OCC(F)(F)F)c1ccncc1	-9	/	1	/	/
O=C(O)CCCC(=O)Nc1cccc(C(F)(F)F)c1	-2	12	-1	0	-3
CC(=O)c1ccc(N2CCN(C(=O)c3cc(S(=O)(=O)N4CCCCCC4)cn3C)CC2)cc1	/	/	/	0	11
CC1(C(=O)NCc2ccc(F)cc2)Oc2ccccc2NC1=O (centres undefined)	5	76*	0	0	-15
C/C(=N\Nc1ncnc2sc(C)c(C)c12)c1ccccn1	20	-19	-4	46*	10
Cc1ccccc1CN1C(=O)c2ccccc2Sc2ccc(C(=O)NC(C)c3ccccc3)cc21 (centres undefined)	/	/	/	0	-14
CC1CCCN(CCCOc2ccccc2-c2ccccc2)C1 (centres undefined)	-21	73*	-2	-1	-28
CCNCCC(=O)N1c2ccccc2Sc2ccc(C(F)(F)F)cc21	-17	73*	-7	9	-24
O=C(O)c1cc(S(=O)(=O)Nc2cccc(Oc3ccccc3)c2)ccc1Br	-4	12	-2	-2	39*
CCC(C(=O)O)N1C(=O)c2ccccc2C1=O (centres undefined)	1	37*	0	0	5
SMILES	D2 PAM-1	D2 antag	D2 ag-1	D2 ag-2	D2 PAM-2
CCCCSCCCNC(=O)C1CCC(CNS(=O)(=O)c2c(C)cc(C)cc2C)CC1 (centres undefined)	/	/	/	1	-8
O=C(Nc1ccncc1)c1cc2ccccc2cc1O	137*	0	?	3	20
C[C@@H]1CN([C@@H](C)CO)C(=O)CCCn2nncc2CO[C@H]1CN(C)C(=O)OCc1ccccc1	-2	/	-5	/	/
CC(=O)N1c2ccc(S(=O)(=O)N(C)CC(=O)NCc3ccccc3)cc2CC1C (centres undefined)	-12	1	-9	0	9
CCCC(C)c1nnc(NC(=O)CS(=O)(=O)Cc2ccccc2)s1 (centres undefined)	9	-2	2	0	30*
Cc1nn(Cc2ccc(Cl)cc2)c2sc(C(=O)O)cc12	-7	32*	-5	0	0
Cc1cccc(Nc2ncc(NC(=O)c3cccc(F)c3)c(Nc3cccc(C)c3)n2)c1	/	/	/	1	-1
Cc1noc(-c2ccc(Cl)cc2)c1C(=O)O/N=C(\N)c1ccc(C(C)(C)C)cc1	151*	/	47*	/	/
Cc1ccc(NC2=C(NC(=O)c3ccccc3)C(=O)c3ccccc3C2=O)cc1Cl	65*	14	11	-2	2
CCN(c1ccccc1)S(=O)(=O)c1ccc(F)cc1	-5	2	-1	-1	-2
O=C(CN1CCC(O)(c2cccc(F)c2)CC1)NCCc1c[nH]c2ccccc12	-24	45*	-4	-1	-18
COc1cccc(NC(=O)CSc2nc3c(oc4ccccc43)c(=O)n2Cc2ccco2)c1	/	/	/	1	-7
Cc1cccc(C)c1OC(=O)C(c1ccccc1)c1ccccc1	1	-10	-3	0	10
CC(C)(C)C(=O)COC(=O)c1c2c(nc3ccccc13)CCC2	-8	-4	-5	-1	39*
CN(c1ccccc1)S(=O)(=O)c1cccc(C(=O)NCc2ccccc2CN2CCCC2)c1	-33	39*	-2	0	-31
CC(C)(C)c1ccc(NC(=O)CSc2n[nH]c(=O)n2-c2cccnc2)cc1	-10	-21	-2	1	15
Cc1cc2nc(-c3ccc(NC(=O)C(C)C)cc3)oc2cc1C	7	32*	-2	0	1
O=C(NCC1CCOCC1)c1ccc2nc(Cc3cccc(Cl)c3)oc2c1	-5	61*	-5	1	-22
COc1cccc(CNC(=O)CSc2cc(C)[nH]c(=O)n2)c1	/	/	/	1	9
COCCN(CCOC)Cc1cc(=O)oc2cc(OC)ccc12	-4	/	5	/	/
CC(Cc1ccccc1)NC(=O)C1(c2ccccc2)CCOCC1 (centres undefined)	-9	9	-2	0	-1
O=C(CCN1CCCCC1)c1ccc2c(c1)OCCO2	-20	-27	-4	2	6
CCCCNC(=S)N/N=C/c1ccc(C#N)cc1	9	39*	3	-3	10
COc1ccc(OCC(=O)N/N=C(/C)Cc2ccccc2)cc1	-4	32*	-5	0	7
Cc1oncc1C(=O)Nc1ccc(C(F)(F)F)cc1	-2	36*	13	-2	4
